# Shiga toxin inh: blocks Shiga toxin action in Vero cells | AID 2315 | 9.2% of 290,000 active | inhibition, % at 38.7 µM | Vero cells, Shiga toxin protein synthesis inhibition reporter; in the data active means inhibition mostly above about 28%, no sharp cut-off; inactive means mostly below about 43%; further: 0% is about no effect
# TbPYK inhibitor: inhibitors of Trypanosoma brucei pyruvate kinase; 0.12% of 410,000 active; AID 624173; TbPYK enzyme, Kinase-Glo Plus ATP luminescence, 45 min; Q57TT1; Potency, µM (doses to about 76.8 µM), for the others: at the top dose activity, negative = inhibition, actives largely listed as inhibitors; further: potency means the concentration at half of the fitted maximal effect; on the % scale 0 is the no-effect control and ±100 the full control effect; nearly all actives have a fitted effect of over 50% in size
#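 Quantitative HTS: titrated library compounds versus trypanosomal pyruvate kinase in TEA buffer (pH 7.2) containing KCl, MgCl2, BSA and Tween-20. Reactions were initiated with ADP, 130 uM final. Kinase-Glo Plus luminescence was read after 45 min at RT.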
# LmPK inhibitor: blocks Leishmania mexicana pyruvate kinase activity; Potency, µM (titrated, usually from 57.5 µM), for inactives: at the highest dose activity change, negative = inhibition, most hits filed as inhibitors; Q27686; purified LmPK, Kinase-Glo ATP luminescence, 1 h; 0.37% of 290,000 active; further: potency means the concentration at half of the fitted maximal effect; on the % scale 0 is the no-effect control and ±100 the full control effect
# Target sequence (Q27686 whole entry, looked up): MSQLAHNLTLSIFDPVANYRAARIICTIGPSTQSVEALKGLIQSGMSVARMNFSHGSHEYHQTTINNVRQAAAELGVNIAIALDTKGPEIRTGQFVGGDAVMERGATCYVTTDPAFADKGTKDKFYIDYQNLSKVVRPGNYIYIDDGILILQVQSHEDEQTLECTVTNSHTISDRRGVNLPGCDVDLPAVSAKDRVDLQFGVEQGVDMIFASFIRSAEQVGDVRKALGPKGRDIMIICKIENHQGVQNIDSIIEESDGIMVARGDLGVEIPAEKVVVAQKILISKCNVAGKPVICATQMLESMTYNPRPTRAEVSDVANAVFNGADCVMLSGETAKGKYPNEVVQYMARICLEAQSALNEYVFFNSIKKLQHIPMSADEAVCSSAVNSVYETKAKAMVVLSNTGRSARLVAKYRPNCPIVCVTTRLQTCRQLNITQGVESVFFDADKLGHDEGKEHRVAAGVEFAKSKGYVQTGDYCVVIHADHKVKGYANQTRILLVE
#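 Purified LmPK (0.1 nM) with 0.5 mM PEP and 0.1 mM ADP in imidazole buffer pH 7.2 with MgCl2/KCl, 1 h at room temperature. ATP formed was read by luciferase luminescence and normalized to no-enzyme and uninhibited controls.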
# RE007 growth inh: less growth of the S. pombe RE007 Vpr strain | S. pombe RE007 Vpr strain, BacTiter-Glo ATP luminescence, 24 h | Potency, µM (highest dose often 92.2 µM), for inactives: at the highest dose activity change, negative = less growth, usual class: inhibitors | 0.21% of 360,000 active; active means well fitted falling curve with a large enough effect; inconclusive means small, poorly fitted or top-dose-only effect; inactive means no such curve, though single readings can be large or run the other way; further: potency means the concentration at half of the fitted maximal effect; on the % scale 0 is the no-effect control and ±100 the full control effect; nearly all actives have a fitted effect of over 50% in size
#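 Fission yeast strain RE007, carrying one chromosomally integrated HIV-1 vpr copy, was seeded at OD 0.01 in PMG+AL medium with 23 nL pinned compound. After 24 h at 30 °C and 99% humidity, viability was read by BacTiter-Glo luminescence.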
# Giardia FBPA inh: inhibitors of Giardia lamblia fructose-1,6-bisphosphate aldolase; A8B2U2; purified Giardia FBPA; Potency, µM (highest dose often 59.6 µM), inactives show at the highest dose activity, negative = inhibition, most hits filed as inhibitors; 0.71% of 290,000 active; further: potency means the concentration at half of the fitted maximal effect; on the % scale 0 is the no-effect control and ±100 the full control effect; nearly all actives have a fitted effect of over 55% in size
#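 Giardia FBPA (40 nM reagent) was preincubated 10 min at RT with compound (up to 57.5 uM final), then substrate plus GAPDH/TPI/NAD/arsenate coupling system with diaphorase/resazurin was added; resorufin fluorescence (525/598 nm) was read after 20 min.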
# Cycloheximide cs: affects cycloheximide protein synthesis inhibition readout, counter-screen; cell reporter, cycloheximide protein synthesis inhibition counterscreen; max response, %; 12% of 300,000 active; AID 2314; in the data active means max response mostly above about 13%, no sharp cut-off; inactive means mostly below about 14%; further: read at 38.3 µM for the half of the compounds with a filed dose; 0% is about no effect
# * marks the source's active call; other numbers are inactive results; ? = inconclusive; · = no result shown. The full list was thinned out, with hits kept by preference. Unless noted, the call rests on the fitted dose curve; in most records, active means well fitted curve in the direction sought with a large enough effect; inconclusive means small, poorly fitted or top-dose-only effect, or another doubt; inactive means no such curve, though single readings can be large; an effect the other way counts as inactive or inconclusive.
SMILES,Shiga toxin inh,TbPYK inhibitor,LmPK inhibitor,RE007 growth inh,Giardia FBPA inh,Cycloheximide cs
CCOC(=O)C1=C(COC(=O)/C=C/c2ccc(O)c(OC)c2)NC(=O)NC1C (centres undefined),·,1%,·,13%,·,·
O=C(NCc1ccccc1Cl)C(=O)NCC(c1ccco1)S(=O)(=O)c1cccs1 (centres undefined),·,1%,·,·,·,·
COC(=O)N/N=C/c1ccc(-c2cccc(Cl)c2)o1,55*,2%,-1%,-14%,-5%,33*
C/C(=N\NC(=O)c1ccccc1N)c1ccc(NC(=O)Cc2ccccc2)cc1,65*,-1%,7%,4%,0%,36*
CCOC(=O)C(=O)Nc1ccc2c(c1)OCO2,35,-22%,-20%,17%,5%,13
c1ccc(CNCC2COc3ccccc3O2)cc1 (centres undefined),49*,3%,1%,-1%,-18%,2
Cn1cnc2cc(NCc3cccs3)ccc21,65*,3%,-6%,-28%,1%,24*
COC(=O)C1C(=O)C=C(Nc2ccc(F)cc2F)CC1c1ccc(OC)cc1 (centres undefined),21,0%,-7%,6%,4%,21
CC(=O)c1ccc(N2CCN(C(=O)c3cn(C)c(=O)c4c3c3ccccc3n4C)CC2)cc1,·,0%,·,·,·,·
COc1ccc(CC(=O)NCC(c2cccs2)S(=O)(=O)c2ccc(Cl)cc2)cc1 (centres undefined),·,-3%,·,·,·,·
Cc1ccc(CNC(=O)C2CC(c3ccccc3[N+](=O)[O-])=NO2)cc1 (centres undefined),-2,0%,0%,-22%,2%,13*
CSc1ccccc1OCc1cc(C(=O)N(C)CCn2nc(C)cc2C)no1,30*,0%,-7%,1%,·,31*
Cc1ccc(S(=O)(=O)c2c(Nc3ccc(C)c(C)c3)sc(C(=O)c3ccc4c(c3)OCO4)c2N)cc1,·,-6%,·,·,·,·
CCCCn1c(N)c(N(CC(C)C)C(=O)c2cc3c(s2)CCCCC3)c(=O)[nH]c1=O,·,1%,·,11%,·,·
CCOc1cc(CN2CCN(S(=O)(=O)c3ccc(C)cc3)CC2)ccc1OC,·,-3%,·,·,·,·
CCCn1cnc2cc(NC(=O)c3ccco3)ccc21,80*,-5%,-1%,0%,-4%,63*
O=C(Nc1ccc(-c2nnn(CC(=O)N3CCN(C(=O)c4ccco4)CC3)n2)cc1)c1ccccc1F,84*,·,4%,·,3%,51*
O=C(c1cc(-c2ccc(O)cc2)on1)N1CCCC1,97*,6%,-6%,11%,11%,37*
COc1ccccc1C(=O)NCc1ccc(-c2nc3ccccc3s2)cc1,58*,-10%,1%,-24%,7%,41*
COc1ccc(C(=O)Nc2cccc(NC(=O)c3cccs3)c2)cc1OC,23*,1%,-4%,-1%,14%,20*
Cc1cnc2c(N)cc(C)c(C)c2c1,·,-7%,·,-8%,·,·
Cc1ccccc1CNC(=O)CN1C(=O)C2CCCCN2c2ccc(C(=O)N3CCCC3)cc21 (centres undefined),·,1%,·,·,·,·
CCOc1cc(C(=O)OCc2cc(=O)n3c(C)csc3n2)cc(OCC)c1OCC,·,-4%,·,·,·,·
Cc1ccccc1C(=O)NC(C(=O)Nc1nc2c(s1)CCCC2)C(C)C (centres undefined),31*,-1%,1%,-5%,-5%,17*
C(#CC1CCCC1)c1ccc2c(c1)COc1c3ccccc3nn1-2,91*,-19%,-4%,4%,6%,14*
O=C(CSc1ccc(Cl)cc1)NNC(=O)c1ccco1,-8,-4%,-12%,8%,·,10
C[C@@H]1CCN(C(=O)[C@H](CCCNC(=N)N)NS(=O)(=O)c2cccc3c2NC[C@H](C)C3)[C@@H](C(=O)O)C1,·,1%,·,·,·,·
CCCCN=Cc1c(C)[nH]n(-c2ccccc2)c1=S,34,7.9µM*,?,1%,?,25*
COc1ccc(CN(C)C(=O)Cc2c[nH]c3ccccc23)cc1,18,3%,1%,10%,5%,9
